Source: PubChem (several laboratories)
PostGolgi yeast: phenotypic screen on post-Golgi transport, primary screen. post-Golgi transport phenotypic cell assay. inhibition, % at 10 µM. actives 0.9% (n = 98,000). AID 739, 2007;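 further: yeast cells grown in 1536-well plates; yeast grown about 18 h at 30C before absorbance read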
PostGolgi ctrl: growth inhibition of yeast control strain, primary screen, counter-screen for post-Golgi transport modulator project; efflux-deficient yeast background strain, growth absorbance A615, 16 h; inhibition, % at 10 µM; actives 5% (n = 98,000); AID 738, 2007
CYP2C19 act: human CYP2C19 activators, primary screen, biochemical, luminescence. 96,000 tested, under 10 active. activation factor at 5 µM. AID 1025, 2008. recombinant CYP2C19, luciferin-H EGE luminescence; stronger effect = higher value; 0 = fully inhibited enzyme, 1 = untreated enzyme. Cytochrome P450 2C19 (Homo sapiens), P33261;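 active means activation factor of at least 2 at 5 µM in the primary screen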;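 further: 0 = wells with 2.5 mM tranylcypromine and 1 = vehicle-only wells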
CYP2C9 inhib: blockers of cytochrome P450 2C9 activity – biochemical, luminescence, ADME assay, primary screen. CYP2C9 Supersomes, luciferin-H conversion. P11712. inhibition, % at 5 µM. actives 20% (n = 96,000);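 active means blocking of liver enzyme CYP2C9 beyond about 50% at 5 µM, limit read from the data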
Target sequence (P11712 whole entry, looked up): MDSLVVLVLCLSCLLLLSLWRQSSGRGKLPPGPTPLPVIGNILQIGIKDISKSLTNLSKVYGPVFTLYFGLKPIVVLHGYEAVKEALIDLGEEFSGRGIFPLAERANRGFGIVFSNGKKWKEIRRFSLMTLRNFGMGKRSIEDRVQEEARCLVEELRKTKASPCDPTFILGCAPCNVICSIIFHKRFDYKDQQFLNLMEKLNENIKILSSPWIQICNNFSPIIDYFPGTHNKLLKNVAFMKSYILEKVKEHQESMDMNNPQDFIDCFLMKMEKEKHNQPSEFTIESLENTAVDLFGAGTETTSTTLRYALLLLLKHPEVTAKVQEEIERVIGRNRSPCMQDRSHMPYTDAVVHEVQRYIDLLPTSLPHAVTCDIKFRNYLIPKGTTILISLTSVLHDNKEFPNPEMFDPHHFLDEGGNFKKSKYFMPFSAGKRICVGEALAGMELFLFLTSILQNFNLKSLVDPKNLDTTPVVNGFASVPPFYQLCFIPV
CYP2C9 act: human CYP2C9 activators, primary screen, biochemical, luminescence. Cytochrome P450 2C9 (Homo sapiens), P11712. recombinant CYP2C9, luciferin-H conversion; stronger effect = higher value; factor 1 = untreated enzyme, 0 = blocked. activation factor at 5 µM. actives 1.4% (n = 96,000);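 active means activation factor of 2 or more for CYP2C9 at a 5 µM dose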;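 further: 0 = sulfaphenazole-blocked wells and 1 = vehicle-only wells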
CYP2C19 inhib: blockers of cytochrome P450 2C19 activity – biochemical, luminescence, ADME assay, primary screen; P33261; CYP2C19 Supersomes, luciferin-H EGE luminescence, 30 min; inhibition, % at 5 µM; actives 21% (n = 96,000); AID 778, 2007;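 active means CYP2C19 inhibition above a set limit at 5 µM in the primary screen, cut at about 50% in these data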;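 further: plate controls were negative control wells for no effect and 2.5 mM tranylcypromine positive control for full effect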
Starred values were filed as active, the others as inactive; . = no result given. The list is a sample of the results. Unless noted, no stated cut-off is given here; in the data, active means inhibition above about 30%; inactive means the rest.

SMILES	PostGolgi yeast	PostGolgi ctrl	CYP2C19 act	CYP2C9 inhib	CYP2C9 act	CYP2C19 inhib
Cc1cc(Cl)ccc1NC(=O)NC1CCN(S(=O)(=O)c2ccc(F)cc2)CC1	-5.9	1.7	0.9	-1.3	1	5.5
O=C(c1cnccn1)N1CCN(S(=O)(=O)c2ccc3ccccc3c2)CC1	15.1	-3.8	0.1	16.8	0.8	94.6*
CC(=O)c1cccc(NC(=O)NC(C)c2ccncc2)c1 (stereo not given)	4.5	-3.4	0.2	93.8*	0.1	85.0*
Cc1noc(C)c1COc1ccc(C(=O)OCC(=O)Nc2ccc3c(c2)OCO3)cc1	2.4	-2.6	0.9	22.5	0.8	8.4
Cc1ccc(-c2ccc(/C=N\NC(=O)c3cc4c(ccc5ccccc54)o3)o2)cc1[N+](=O)[O-]	0.6	-6.1	1.1	4.1	1	-13.3
c1ccc(Cn2nnnc2-c2ccco2)cc1	5.3	-10.4	0.5	16.3	0.8	45.4
Cc1ccc(NC(=O)c2cc(NC(=O)c3ccco3)ccc2N2CCCCC2)cc1	-0.7	6.2	0.9	20.0	0.8	7.7
Cc1cc(C)c(NC(=O)Cn2cc3c(n2)CCCC3)c(C)c1	1.1	13.6	0.9	-11.1	1.1	8.4
COCCCn1c(Cc2csc(Nc3cccc(Cl)c3)n2)nnc1SCC(=O)OC	-6.5	-2.6	0.1	80.4*	0.2	87.3*
CC(=O)Nc1ccc(C(=O)CSc2ncn(-c3ccccc3)n2)cc1	2.5	35.5*	0.3	74.9*	0.3	67.3*
CC(C)Cc1[nH]c(=O)c(C#N)c2c1COC(C)(C)C2	3.5	-3.2	0.5	-10.1	1.1	45.7
COCC(C)NCc1cccc(C)c1 (stereo not given)	-9.7	-0.9	0.9	-9.7	1.1	14.9
COc1ccc(NC(=O)C2CSC3c4ccccc4C(=O)N23)cc1 (stereo not given)	11.5	-1.4	0.3	60.2*	0.4	69.8*
O=C(NCCCn1ccnc1)c1noc2c1CCc1ccccc1-2	-4.3	20.8	0.2	50.2*	0.5	83.1*
COc1ccc(CCCC(=O)NC2CCCCC2C)c(C)c1 (stereo not given)	-0.6	14.5	0.7	-35.8	1.4	28.4
CC(C)(C)OCC(NC(=O)C(CC(N)=O)NC(=O)OC(C)(C)C)C(=O)OC(C)(C)C (stereo not given)	3.3	3.4	1	-6.9	1.1	2.7
CCNc1nc(Oc2ccc(=O)[nH]n2)nc(N2CCOCC2)n1	-9.8	5.3	0.8	45.5	0.5	19.6
Cc1ccc(C(=O)N/N=C/c2cc(C)n(-c3ccc(Br)cc3)c2C)cc1[N+](=O)[O-]	4.5	13.5	0.9	-9.1	1.1	12.2
Cc1ccc(-c2cc(-c3ccccc3Cl)[nH]n2)c(O)c1	-15.3	37.6*	0.8	22.0	0.8	21.6
COc1ccc(C2C(C#N)=C(N)Oc3n[nH]c(C)c32)cc1Cn1cc([N+](=O)[O-])cn1 (stereo not given)	2.6	-3.9	0.8	66.8*	0.3	21.2
Cc1cc(C)c2[nH]c(=O)c(C(c3nnnn3Cc3ccc4c(c3)OCO4)N3CCC(C)CC3)cc2c1 (stereo not given)	-0.2	33.2*	.	.	.	.
Cc1ncc(S(=O)(=O)c2ccccc2)c(-c2ccccc2Cl)n1	-0.8	9.4	0.4	19.0	0.8	61.5*
O=C(Nc1ccc(F)cc1F)c1noc2c1CCC2	-5.7	29.0	1.1	-14.6	1.1	-9.1
CCOC(=O)c1c(NC(=O)CSc2nc3ccccc3o2)sc(C)c1C	0.0	6.9	0.7	46.1	0.5	30.9
COc1ccc(C2=CSC3=NCCN23)cc1F	2.5	-3.3	0.8	-3.3	1	18.4
